Assay outcomes as filed in PubChem.
A549 tox – A549 cytotoxicity, counter-screen for Nrf2 inhibitors. A549 ARE-Fluc cells, CellTiter-Fluor viability, 18-24 h. 390,000 tested, 0.16% active. Potency, µM (top dose mostly 46 µM), without a hit: top-dose activity change, negative = cytotoxicity, most hits filed as inhibitors; also: % is scaled to controls: 0 for no effect and ±100 for the full control effect
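A549 ARE-Fluc cells in 5% FBS OPTI-MEM, 5000 cells/well, rested 2 h then exposed to compounds in concentration-response for 18-24 h at 37 °C. Viability by CellTiter-Fluor fluorescence (Ex 405/Em 525) after 30 min; luciferase luminescence (BugLite, 15 min, RT) read afterwards.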
Nrf2 inh – blocks Nrf2 signaling; A549 ARE-Fluc reporter, luciferase luminescence, 18-24 h; Potency, µM (series often up to 46 µM), inactives show at the highest dose activity change, negative = inhibition, hits mostly inhibitors; 360,000 tested, 2.1% active; AID 504444; also: % is scaled to controls: 0 for no effect and ±100 for the full control effect; nearly all actives have a fitted effect of over 60% in size
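Nrf2 activity is the BugLite luminescence, read 15 min after reagent at room temperature, following CellTiter-Fluor cytotoxicity readout (30 min, 37C). Compound titrations were applied for 18-24 h to 5000 A549 ARE_Fluc cells/well in 5% FBS OPTI-MEM.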
Nrf2 activator – activates Nrf2 signaling. AREc32 ARE-luciferase reporter (MCF7-derived line), luminescence, 24 h. Potency, µM (top dose mostly 46.1 µM), for the others: at the highest dose activation, usual class: activators. 410,000 tested, 0.31% active. AID 624171; also: % of control where 0% means no effect; nearly all actives have a fitted effect of over 65% in size
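Each well held 1000 AREc32 cells, which were incubated with compound for 24 hr at 37 deg C after overnight attachment, and ARE reporter activity was quantified by firefly luciferase luminescence.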
ATXN viability – reduces viability in counter-screen for ATXN expression inhibitors; AID 651635; Potency, µM (titrated, usually from 56.7 µM), hits mostly cytotoxic; 400,000 tested, 0.49% active; S2 cells (HEK-293 line with an ATXN2-luciferase reporter) viability, CellTiter-Fluor protease fluorescence, 24 h; also: nearly all actives have a fitted effect of over 40% in size
ATXN2 expr inh – inhibitors of ATXN2 expression; 360,000 tested, 0.72% active; AID 1745845; HEK-293 ATXN2-luciferase reporter, luminescence, 24 h; Potency, µM (top dose mostly 57 µM), without a hit: at the highest dose activity change, negative = inhibition, actives largely listed as inhibitors; also: % is scaled to controls: 0 for no effect and ±100 for the full control effect; nearly all actives have a fitted effect of over 55% in size
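ATXN2-luciferase reporter cells (luciferase flanked by upstream and downstream ATXN2 gene portions) were treated 24 h at 37 °C with compounds at up to 57 uM. SteadyGlo luminescence gave expression; GF-AFC fluorescence gave viability.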
Starred values were filed as active, the others as inactive; i = inactive; ? = inconclusive; nt = no result shown; ! = a repeat was not active; [ ] = dose if it differs, or a comment. In the library only some 2.9% were active in any assay of this set; here they are far more common. Calls follow the shape of the dose curve; as a rule, active = well fitted curve in the direction sought with a large enough effect; inconclusive = small, poorly fitted or top-dose-only effect, or another doubt; inactive = no such curve, though single readings can be large; an effect the other way counts as inactive or inconclusive. Potency is read from the fitted curve at half-maximal effect.

SMILES	A549 tox	Nrf2 inh	Nrf2 activator	ATXN viability	ATXN2 expr inh
Cc1ccc(C)c(N2CCN(C(=O)CCS(=O)(=O)c3ccc4c(c3)NC(=O)CO4)CC2)c1	-10%	8.2µM*	-1%	?	?
COc1ccc(OCCCC(=O)Nc2ccc(OC)c(S(=O)(=O)N3CCOCC3)c2)cc1	1%	-14%	1%	i	-22%
O=C1OC(Nc2ccc3c(c2)OCO3)c2ccccc21 (configuration not stated)	-17%	?	11µM*	i	-6%
N=c1c2c(ccn1CCc1ccccc1)Oc1ccc3ccccc3c1C2c1ccccc1 (configuration not stated)	3.7µM*	3.7µM*	nt	nt	nt
Clc1ccsc1-c1ccc2ccccc2n1	-3%	?	10µM*	i	53%
O=C(CSc1ccccc1)Nc1ccc(Cl)c(S(=O)(=O)N2CCOCC2)c1	-20%	23µM*	3%	i	-24%
COc1cc(C=C2Cc3ccccc3C2=O)cc(OC)c1OC	nt	nt	7.1µM*	i	16%
COC(=O)c1c(OCc2cccnc2)cc(=O)n2c1CCN(C(=O)c1ccc(OC)c(F)c1)CC2	nt	nt	nt	i	nt
COc1ccc(Cc2c(-c3ccco3)nc3ccc(Br)cn23)c(C)c1	nt	nt	8.9µM*	nt	?
Cc1ccnc(N2CCC(C(=O)Nc3cccc(C(F)(F)F)c3)CC2)n1	nt	13µM*	0%	?	-19%
Cc1ccc(C(=O)N2CCOc3ccc(CN4CCN(Cc5ccccn5)CC4)cc3C2)cc1	nt	nt	nt	i	nt
CCOC(=O)Cn1c(=O)n(CC2CCCO2)c2nc(-c3c(F)cccc3Cl)nc(C(N)=O)c21 (configuration not stated)	-5%	nt	0%	i	3%
Cn1nc(-c2ccc(Cl)cc2)c2cc(C(=O)NCCCN3CCCC3)sc21	-9%	5%	-5%	18µM*	20µM*
CN(C)c1ccc(/C=C2/SC(=O)N(CCN=C3NS(=O)(=O)c4ccccc43)C2=O)cc1	-7%	-8%	0%	i	17%
Cc1[nH]n2c(=O)cc(C(C)C)nc2c1-c1ccccc1	-12%	?	0%	?	-28%
CCOc1ccc(-c2noc(CSc3nnc(-c4ccccc4)n3-c3ccccc3)n2)cc1	-10%	?	-1%	i	-7%
O=C(CCCl)NCCc1ccccc1	nt	nt	nt	i	9%
CC1=NNC(=O)/C1=C\c1cn(-c2ccccc2)nc1-c1cccs1	-23%	?	?	3.2µM*	nt
COc1ccc(Nc2nc(N3CCCC3)nc3ccccc23)c(OC)c1	18µM*	?	23%	20µM*	10µM*
c1nc(NCc2ccc3c(c2)OCO3)c2cc(-c3ccc4c(c3)OCCO4)ccc2n1	2%	23µM*	7%	?	-25%
COc1ccccc1C(C[N+](=O)[O-])c1c(N)n(C)c(=O)n(C)c1=O (configuration not stated)	?	12µM*	?	nt	nt
COc1ccccc1CNC(=O)c1cnc2sc(N3CCCCC3)nn2c1=O	2%	6%	0%	i	-5%
CCCCN1C(C(=O)c2ccccc2)=C(OC(C)=O)c2ccccc2S1(=O)=O	?	8.2µM*	-3%	?	?
CCC(C)C(=O)Nc1nc(C)c(-c2csc(Nc3cc(Cl)ccc3OC)n2)s1 (configuration not stated)	-4%	8.2µM*	0%	i	-7%
COc1cccc(NS(=O)(=O)c2ccc3c(c2)[C@H]2C=CC[C@H]2[C@@H](c2ccccc2Cl)N3)c1	-19%	21µM*	-2%	i	0%
SMILES	A549 tox	Nrf2 inh	Nrf2 activator	ATXN viability	ATXN2 expr inh
Cc1ccccc1-c1nc(CS(=O)(=O)CC(=O)NCCCc2ccccc2)c(C)o1	?	21µM*	0%	i	?
CCc1c(C)nc2nc(-c3ccccc3)nn2c1NCc1ccc(C)cc1	-11%	18µM*	-2%	i	-15%
COc1cc2c3nnc(-c4ccc(F)cc4)c-3cn(Cc3ccc(C)cc3)c2cc1OC	14%	10%	-1%	i	18µM*
O=C(CN1CCOCC1)Nc1nc(-c2ccccc2)cs1	1%	16%	4%	i	11%
COc1cccc(C(=O)Nc2cc(Cl)c(O)c(Cl)c2)c1	2%	6%	4µM*	i	nt
Cc1cccc(-c2n[nH]c(=S)n2/N=C/c2ccco2)c1	-6%	-14%	20%	i	-19%
